This is an account of results in PubChem BioAssay (NCATS).

The structures appear in SMILES notation. Results filed as inconclusive are left out. Unmarked numbers belong to inactive results. Active and inactive are the calls of the source. Calls follow the shape of the dose curve; as a rule, active = well fitted inhibition curve with a large enough effect; inconclusive = small, poorly fitted or top-dose-only effect; inactive = flat fitted curve, though single readings scatter.

In assay [1] the test system is HACAT. Kind of assay: qHTS assay to identify novel small-molecules to repurpose for Merkel cell carcinoma treatment (AID 1296009). The following applies: MCC and control cell lines, CellTiter-Glo viability, 72 h. The gist of the method:
(§1)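 After compound transfer in DMSO, plates were kept 72 hr at 37 degree celsius. Luminescent ATP signal from CellTiter-Glo served as viability measure, normalized against DMSO and no-cell controls.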

In assay [2] the test system is HEK293T. The assay is described as above. The following applies: MCC and control cell lines, CellTiter-Glo viability, 72 h. A digest of the protocol:
as §1
A general note: In ATP-based viability assays light output follows the ATP content of the culture.

For assay [3], the system named is CRL-7250. Described as above. The following applies: MCC and control cell lines, CellTiter-Glo viability, 72 h; at 44.8 µM (top of the series) unless noted. The gist of the method: as §1
For assay [4], the system named is NIH3T3. Nature of the assay: Cytotoxic Profiling of Annotated Libraries Using Quantitative High-Throughput Screening (AID 1296008). The following applies: Five cell lines viability, CellTiter-Glo ATP luminescence, 48-72 h; max response: stronger effect = lower value. The gist of the method:
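Cytotoxicity was measured as CellTiter-Glo ATP luminescence, read after 10 min at room temperature. Compound treatment of the cells lasted 48 or 72 hr at 37 degrees Celsius in a qHTS format.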

Assay [5] deals with MCC-13. Nature of the assay: qHTS assay to identify novel small-molecules to repurpose for Merkel cell carcinoma treatment (AID 1296009). To be noted: MCC and control cell lines, CellTiter-Glo viability, 72 h; series mostly up to 46 µM. A digest of the protocol:
as §1
On the technique in general: Quantitative high-throughput screening tests each substance at several concentrations.

Assay [6] concerns MKL-1. Described as above. The following applies: MCC and control cell lines, CellTiter-Glo viability, 72 h; series mostly up to 46 µM. A digest of the protocol:
as §1

The subject of assay [7] is MKL-2. The description is as above. To be noted: MCC and control cell lines, CellTiter-Glo viability, 72 h; series mostly up to 46 µM. The gist of the method:
as §1

The test system of assay [8] is UISO. Described as above. To be noted: MCC and control cell lines, CellTiter-Glo viability, 72 h; series mostly up to 46 µM. The gist of the method:
as §1

The test system of assay [9] is MCC-26. Described as above. The following applies: MCC and control cell lines, CellTiter-Glo viability, 72 h; series mostly up to 46 µM. A digest of the protocol:
as §1

Assay [10] relates to NIH3T3. The assay is described as above. The following applies: MCC and control cell lines, CellTiter-Glo viability, 72 h; at 44.8 µM (top of the series) unless noted. A digest of the protocol: as §1
% is scaled to controls: 0 for no effect and ±100 for the full control effect; potency is read from the fitted curve at half-maximal effect.
Also: nearly all actives have a fitted effect of over 60% in size.

With `C=CCN1C[C@H](C)N([C@H](c2ccc(C(=O)N(CC)CC)cc2)c2cccc(OC)c2)C[C@H]1C`, the result in [1] (at 9.27 µM (top of the series)) and in [1] (at 44.8 µM (top of the series)) was inactive.
As for `CCOC(=O)CC(SP(=S)(OC)OC)C(=O)OCC` (centres undefined), the call in assay [2] (at 44.8 µM (top of the series)) and in assay [2] (at 92 µM (top of the series)) was inactive.
As for `COc1cc(/C=C/C(N)=O)cc(OC)c1OC`, the compound was called inactive in assay [3].
Regarding `C=CCC1([C@H](C)CCC)C(=O)NC(=O)NC1=O`, in [4], the max response is -4.37%. Moreover, the result in [5] was inactive. Further, the Potency result in assay [6], in [7] and in assay [8] was “inactive” in each case.
On to `C[C@H](N)C(=O)c1ccccc1`, for which, in assay [4], the max response was -1.01%. Further, the compound was called inactive in [5]. The Potency result in [9], in [6], in assay [7] and in [8] was “inactive” in each case.
Turning to `C[C@]12Cc3cn[nH]c3C[C@@H]1CC[C@@H]1[C@@H]2CC[C@@]2(C)[C@H]1CC[C@]2(C)O`, the max response in [4] is 3.99%. For the same compound, the compound was called inactive in [5]. Moreover, the Potency entry in assay [6] and in [7] was “inactive” each time.
Consider `NC(=O)CS(=O)C(c1ccccc1)c1ccccc1` (centres undefined), for which, in [4], the max response is -4.5%. Moreover, the compound was classed as inactive in assay [5]. Besides, the Potency result in assay [6], in assay [7] and in [8] was “inactive” in each case.
Take `NC(=O)N1c2ccccc2C=Cc2ccccc21`: the result in assay [3] was inactive.
Turning to `CCCCCCC(=O)CCCCCC/C=C/C[C@@H](O)[C@H](O)[C@@](N)(CO)C(=O)O`, in assay [4], the max response was 0.482%. Further, the result in [5] was inactive. For the same compound, the Potency result in [9], in assay [6], in [7] and in assay [8] was “inactive” in each case.
In the case of `O=[N+]([O-])O[C@H]1CO[C@H]2[C@@H]1OC[C@H]2O[N+](=O)[O-]`, the max response in assay [4] was -0.157%. Moreover, in assay [5], the outcome was inactive. For the same compound, the Potency entry in assay [9], in [6], in assay [7] and in assay [8] was “inactive” each time.
Consider `CC(C)(C)NCC(O)c1ccccc1Cl` (centres undefined), for which the max response in assay [4] was -6.71%. Besides, in assay [5], the result was inactive. The Potency result in [6], in [7] and in [8] was “inactive” throughout.
On to `CC(C)C[C@H](CN)CC(=O)O`, for which the max response in assay [4] is -13.2%. Moreover, the compound was called inactive in [5]. For the same compound, the Potency result in assay [6], in assay [7] and in [8] was “inactive” in each case.
Take `COc1cc(CCN)cc(OC)c1OC`: the max response in assay [4] is -22.5%. Further, in [5], the call was inactive. Also, the Potency entry in assay [9], in [6] and in assay [8] was “inactive” each time.
As for `CC(C)c1c(CN(C)C(C)Cc2ccccc2)n(C)n(-c2ccccc2)c1=O` (centres undefined), in [4], the max response was 4.46%. The outcome in [5] was inactive. Besides, the Potency entry in assay [9], in [6], in assay [7] and in assay [8] was “inactive” throughout.
With `CCCN(CCC)C(=O)Cc1c(-c2ccc(Cl)cc2)nc2ccc(Cl)cn12`, in [4], the max response is 0.9%. Besides, the call in [5] was inactive. Besides, the Potency entry in [6], in assay [7] and in assay [8] was “inactive” throughout.
Take `Cc1ncsc1CCCl`: the max response in assay [4] is 0.655%. Besides, the call in [5] was inactive. For the same compound, the Potency entry in [6], in [7] and in assay [8] was “inactive” in each case.
With `C[C@@H]1CC2=CC(=O)CC[C@@H]2[C@H]2CC[C@@]3(C)[C@@H](CC[C@]3(C)O)[C@@H]21`, the max response in assay [4] is -27.8%. In addition, the outcome in [5] was inactive. In addition, the Potency result in [9], in assay [6], in assay [7] and in assay [8] was “inactive” in each case.
For the compound `COP(=S)(OC)Oc1cc(Cl)c(Cl)cc1Cl`, the max response in [4] is -6.48%. The outcome in assay [5] was inactive. In addition, the Potency entry in assay [9], in assay [6] and in assay [8] was “inactive” in each case.
As for `Clc1ccc(C(c2ccc(Cl)cc2)C(Cl)(Cl)Cl)cc1`, the max response in assay [4] was -6.38%. Further, the call in assay [5] was inactive. For the same compound, the Potency entry in [6], in assay [7] and in assay [8] was “inactive” each time.
In the case of `C#C[C@]1(O)CC[C@H]2[C@@H]3CCC4=CC(=O)CC[C@]4(C)[C@H]3CC[C@@]21C`, the max response in [4] is 4.32%. In addition, the outcome in assay [5] was inactive. Further, the Potency entry in assay [9], in [6], in [7] and in assay [8] was “inactive” each time.
For the compound `COc1cccc2c1C(=O)c1c(O)c3c(c(O)c1C2=O)C[C@@](O)(C(=O)CO)CC3OC1CC(N2CCOC(OC)C2)C(O)C(C)O1` (some centres undefined), the figures for the Potency in [4], in assay [9] and in [8] were 0.0067 µM (active), 0.0473 µM (active) and 0.0188 µM (active), respectively.
With `CCC(CC)(CNC(=O)CCCO)c1cccc(OC)c1`, the compound was called inactive in [4], in [5] and in assay [10]. Moreover, the Potency entry in assay [9], in assay [6], in assay [7] and in assay [8] was “inactive” each time.
As for `COP(=S)(OC)Oc1ccc(S(=O)(=O)N(C)C)cc1`, the max response in assay [4] is -0.737%. Also, the result in [5] was inactive. The Potency entry in assay [9], in assay [6], in assay [7] and in assay [8] was “inactive” throughout.
Turning to `Clc1cccc(SC2CCNCC2)n1`, in [4], the max response was 4.41%. Besides, the compound was classed as inactive in assay [5]. Also, the Potency result in assay [9], in assay [6], in assay [7] and in assay [8] was “inactive” throughout.
As to `C[C@H]1[C@@H]2Cc3ccc(O)cc3[C@@]1(C)CCN2C`, the outcome in assay [4] and in [5] was inactive. Moreover, the Potency result in assay [6], in [7] and in [8] was “inactive” in each case. Besides, in assay [10], the outcome was “inactive [at 231 µM]”.
Regarding `CCOP(=S)(OCC)Oc1ccc2c(C)c(Cl)c(=O)oc2c1`, the max response in assay [4] is -7.51%. The call in assay [5] was inactive. Besides, the Potency entry in assay [9], in assay [6] and in assay [8] was “inactive” in each case.
